# Source: PubChem BioAssay AID651820 (National Center for Advancing Translational Sciences (NCATS), 2012)
# In all, about 340,000 compounds went through this assay and about 12,000 (3.5%) were called active. Not shown: some 18% with an inconclusive outcome. Many of the other results were omitted from the sample, so actives are more common in it than they were. A number with no mark means an inactive call. The call rests on the fitted dose curve; in most records, active means well fitted inhibition curve with a large enough effect; inconclusive means small, poorly fitted or top-dose-only effect, or another doubt; inactive means no such curve, though single readings can be large or run the other way.
# Assay: qHTS Assay for Inhibitors of Hepatitis C Virus (HCV)
# Settings: Huh7.5.1 HCVcc-Cre infection, luciferase reporter, 44 h; series mostly up to 41.8 µM; activity change, negative = inhibition: at the top concentration
# Text: Hepatitis C virus (HCV) infects about 200 million people in the world. Many infected people progress to chronic liver disease including cirrhosis with a risk of developing liver cancer. To date, there is no effective vaccine for hepatitis C. Current therapy based on interferon is only effective in about half of the patients and is associated with significant adverse effects. The fraction of people with HCV who can complete a successful treatment is estimated to be no more than 10 percent. Recent development of direct-acting antivirals against HCV, such as protease and polymerase inhibitors, is promising but still requires combination with peginterferon and ribavirin for maximal efficacy. In addition, these agents are associated with high rate of resistance and many have significant side effects. Due to the lack of a culture system for infectious HCV, the search for new HCV drugs has been greatly hampered. […] High-throughput screening (HTS) with an infectious HCV system would cover the complete spectrum of potentially druggable targets in all stages of HCV lifecycle, and would have more biological relevance than other cell-based assays. Moreover, targeting several key processes in the viral life cycle may not only increase antiviral efficacy; more importantly, it may also reduce the capacity of the virus to develop resistance to the compound. The goal of this project is to identify novel HCV inhibitors as new therapies for hepatitis C, using a highly sensitive and specific assay platform which is based on a HCV infectious cell culture system established in the laboratory and adapted for high-throughput HCV drug screen. NIH Chemical Genomics Center [NCGC] NIH Molecular Libraries Probe Centers Network [MLPCN] MLPCN Grant: MH095511 Assay Submitter (PI): Jake Liang, NIDDK
# The assay will start with plating 1,000 cells/well in 3 µL volume and culture for 4 h. Then 23 nL of compounds from the library collection will be added to each well, followed by adding 2.5 µL of HCVcc-Cre virus (~ 0.5 moi) and further cultured for 44 h before the luciferase assay. A volume of 4.5 µL luciferase substrates will be added to each well and the plates will be incubated at room temperature for 15 min. and then read for 15 sec. for the luciferase activity
# On the % scale 0 is the no-effect control and ±100 the full control effect.
SMILES,"activity change, negative = inhibition",Potency
O=C(NCCN1CCOCC1)c1ccc2c(c1)N(Cc1ccc(Cl)cc1)CCS2,8.59%,–
CCOC(=O)c1cnc2nc(SCc3ccccc3Cl)[nH]n2c1=O,4.2%,–
COc1cc2c(-c3ccc4c(c3)OCO4)c(-c3ccsc3)oc(=O)c2cc1OC,-6.43% [at 8.37 µM],–
CCN(CC)S(=O)(=O)c1ccc(Cl)c(C(=O)NC(C)C(c2cccs2)N2CCCC2)c1 (centres undefined),–,14.1 µM (active)
NC(=O)NC(=O)C(OC(=O)CCNS(=O)(=O)c1ccccc1)c1ccccc1 (centres undefined),22.6%,–
CN(C)CCCNC(=O)c1ccc2[nH]c3ccccc3c2c1,7.15%,–
Cc1c(CN2CC[C@@H](N3CCN(c4ccccn4)CC3)[C@H](O)C2)[nH]c2ccc(F)cc12,-28.5%,–
O=C(CCNS(=O)(=O)c1ccc(Br)cc1)NCC1CCCO1 (centres undefined),9.8%,–
NC(=O)c1ccc(NC(=O)COC(=O)c2ccc([N+](=O)[O-])cc2)cc1,11.3%,–
Cc1ccc(OCC(=O)Nc2ccc(N3CCN(C(=O)c4ccco4)CC3)cc2)c(C)c1,–,7.08 µM (active)
O=C(CCC(=O)N1CCN(S(=O)(=O)c2ccc(Cl)cc2)CC1)NCc1cccc(C(F)(F)F)c1,–,11.2 µM (active)
CCOc1cc(/C=N/NC(=O)c2cc(-c3ccccc3)nc3ccccc23)ccc1O,-10.3%,–
CCOC(=O)c1csc(NC(=O)c2ccc(S(=O)(=O)N3CCCC3)cc2)n1,-8.37%,–
O=c1[nH]c(N2CCN(Cc3ccc4c(c3)OCO4)CC2)nc2c1CCCC2,2.31%,–
O=C1C2C3C=CC(C3)C2C(=O)N1c1ncc([N+](=O)[O-])s1 (centres undefined),0.319%,–
CCOC(=O)C1=C(C)NC(=O)NC1c1ccccc1 (centres undefined),6.14%,–
CC(=O)N(C)c1ccc(NC(=O)Nc2cccc3ccccc23)cc1,–,12.6 µM (active)
CC(NC(=O)c1ccccc1)C(=O)Nc1ccccc1 (centres undefined),22.1%,–
CC1=CC(C)(C)N(C(=O)CSc2nnc(-c3ccccc3)o2)c2ccc(C)cc21,–,11.2 µM (active)
Cc1c(C(=O)OCC(=O)N(CCC#N)c2ccccc2)oc2c1ccc1ccccc12,–,8.91 µM (active)
Cc1ccccc1-n1nnc2c(=O)oc3ccccc3c21,–,35.5 µM (active)
O=C(COC(=O)Cc1ccccc1F)NCCc1ccccc1,-2.44%,–
O=C(CSc1nnc(N2CCOCC2)n1-c1cccc(F)c1)N1CCN(c2ccccn2)CC1,2.86%,–
Fc1ccc2[nH]c3c(N4CCSCC4)ncnc3c2c1,–,6.31 µM (active)
COc1ccccc1CN(C)C(=O)c1cc2ccccc2o1,4.38%,–

SMILES,"activity change, negative = inhibition",Potency
Cn1c2c(c(=O)n(C)c1=O)CN(Cc1ccco1)CN2,29.8%,–
COc1ccc(C(=O)OCC(=O)c2ccc(Cl)s2)c(OC)c1OC,–,2.51 µM (active)
CCN(CC)C(=O)c1nc[nH]c1C(=O)N(C)Cc1ccccc1,15.3%,–
Cc1[nH]c2ccccc2c1/C=N\NC(=O)Cn1nnc(-c2ccccc2)n1,9.36%,–
Cc1ccc(N2CC(C(=O)Nc3ccc(S(=O)(=O)N4CCCC4)cc3)CC2=O)cc1C (centres undefined),0.4%,–
COc1cc(C(=O)NC2CCN(C)CC2)ccc1Nc1ncc2c(n1)N(C1CCC(O)CC1)CCC(=O)N2C (centres undefined),-26.6%,–
CCOc1ccccc1OCC(=O)Nc1ccccc1C(=O)NC1CC1,10.1%,–
Cc1ccc(C2CCN(C(=S)Nc3cccc(Cl)c3)C2)cc1 (centres undefined),–,12.6 µM (active)
Cc1noc(C)c1S(=O)(=O)N(C)C[C@H]1Oc2ccc(NC(=O)C3CCCCC3)cc2C(=O)N([C@H](C)CO)C[C@@H]1C,-2.1%,–
COc1ccc(-c2nc(CCNC(=O)c3ccc(Br)o3)cs2)cc1,–,10 µM (active)
CC1C(C)N(C(=O)CCl)c2ccccc2N1C(=O)CCl (centres undefined),–,4.47 µM (active)
O=C(NCCS(=O)(=O)NCc1ccc(Cl)cc1)c1ccccc1,6.73% [at 8.37 µM],–
COc1ccc(-c2nc3cc(C)ccn3c2NC2CCCCC2)cc1SC1CCCCC1,–,3.55 µM (active)
CN(CC(=O)NCCc1ccc(F)cc1)CC(=O)Nc1ccc(F)c(F)c1F,-17%,–
COc1ccc(C(=O)CN2C(=O)NC3(CCc4ccccc43)C2=O)c(OC)c1 (centres undefined),4.95%,–
CN(CC(=O)Nc1ccc(F)c(F)c1F)C(=O)Cn1cnc2c1c(=O)n(C)c(=O)n2C,0.609%,–
O=C(COc1ccc(Cl)cc1)N1CCN(S(=O)(=O)c2ccc(Cl)cc2)CC1,7.75%,–
COc1cccc(CN(C)CC(=O)Nc2ccccc2C(=O)Nc2ccccc2)c1,-12.5%,–
CCN(CC(=O)Nc1ccc(OC)cc1)C(=O)c1ccc(=O)n(Cc2ccccc2)n1,0.141%,–
CC1CCCCC1NC(=O)Cn1cnc2c1c(=O)n(C)c(=O)n2C (centres undefined),-3.41%,–
CC(C)c1cc(C(=O)N/N=C/C(Br)=C/c2ccccc2)n[nH]1,–,22.4 µM (active)
O=C(NNC(=O)c1ccc2ccccc2c1)c1ccc(Cl)cc1,-4.02%,–
Cc1nc(NC(=O)CN(C)S(=O)(=O)c2ccc(Cl)cc2)sc1C,-3.57%,–
CCN1C(=O)/C(=C\N2CCN(c3cccc(Cl)c3)CC2)SC1=S,-4.91%,–
COc1ccc(S(=O)(=O)N2CCN(CC(=O)NCC3(N4CCOCC4)CCCCC3)CC2)cc1,17.9%,–

SMILES,"activity change, negative = inhibition",Potency
CC(CNC(=O)Cn1cnc2c(OCc3ccccc3)ncnc21)c1ccccc1 (centres undefined),2.55%,–
Oc1ccc(Br)cc1C=Nc1ccc2[nH]ncc2c1,12.4%,–
COc1ccc(CS(=O)/C(Cl)=C(/Cl)C(=O)Nc2ccc(OC)nc2)cc1 (centres undefined),–,4.47 µM (active)
CN(C(=O)CN1C(=O)NC(C)(CCc2ccccc2)C1=O)c1ccccc1 (centres undefined),16.1%,–
CCOC(=O)c1ccc(NC(=O)C2CC(=O)N(c3ccc4c(c3)OCCO4)C2)cc1 (centres undefined),7.75%,–
Cc1ccc2c(c1)c1ncn(Cc3ccc(F)cc3)c(=O)c1n2C,-22.6%,–
COC(=O)[C@]1(Cc2ccccc2)N[C@H](CN(C)S(=O)(=O)c2ccc(OC(F)(F)F)cc2)[C@@H]2C(=O)N(Cc3ccccc3)C(=O)[C@@H]21,–,7.08 µM (active)
Cc1cccc(C)c1NC(=O)COC(=O)c1c(C)nn(-c2ccccc2)c1C,-29.5%,–
COc1cccc(NC(=O)CN(C)C(=O)CSC(=S)N2CCCC2)c1,7.26% [at 8.37 µM],–
COc1ccccc1NC(=O)COC(=O)COc1ccccc1F,1.95%,–
CCN([C@H](CO)C(C)C)S(=O)(=O)c1ccccc1Br,0.83%,–
CCNCCC(=O)N1c2ccccc2Sc2ccc(NC(=O)OCC)cc21,–,12.6 µM (active)
Cc1ccc(NC(=O)C(C)OC(=O)Cc2c[nH]c3ccccc23)cc1S(=O)(=O)N1CCOCC1 (centres undefined),-6.29%,–
Cc1n[nH]c(=O)c2c(NC(=O)CSc3cc(Cl)ccc3Cl)oc(C)c12,2.48%,–
CCCn1cc(SCC(N)=O)c2ccccc21,-9.3%,–
CCOC(=O)C1CCCN(C(=O)c2ccc(C)c(S(=O)(=O)N3CCCCC3)c2)C1 (centres undefined),21.1%,–
c1ccc(-c2c[nH]c(-c3ccccc3)c2)cc1,-6.21%,–
CCOC(=O)c1ccc(NC(=O)Cn2nnc(-c3ccc(C)cc3)n2)cc1,-24.7%,–
O=C(N/N=C/c1ccc(O)c2ccccc12)c1cccnc1,0.147%,–
O=[N+]([O-])c1ccc(S(=O)(=O)Nc2cccc(-c3ccc(N4CCCC4)nn3)c2)cc1,-3.97%,–
CC(=O)c1ccc(S(=O)(=O)N2CCN(C(=O)/C=C/c3ccc4ccccc4n3)CC2)cc1,-8.42%,–
Cn1c(=O)[nH]c(=O)c2c1nc(Br)n2CCCCSc1nc2ccccc2o1,–,12.6 µM (active)
C#CCOCCOCCOCCNc1nc(N2CCN(C(=O)[C@H](CCCCN)n3cc(CCC(=O)O)nn3)CC2)nc(N2CCN(C(=O)[C@H](CCCCN)n3cc(CC(C)O)nn3)CC2)n1 (some centres undefined),0.129%,–
CC(C)(C)OC(=O)C1=C(CO)CS[C@@H]2[C@H](NC(=O)Cc3ccccc3)C(=O)N12,-8.25%,–
COc1cc(C(=O)CCc2ccc3c(c2)OCO3)cc(OC)c1OC,–,14.1 µM (active)

SMILES,"activity change, negative = inhibition",Potency
COc1ccc(-n2nc(C(=O)NCC(=O)N3CCCCCC3)c3ccccc3c2=O)cc1Cl,–,11.2 µM (active)
O=C1c2ccccc2C(=O)C1c1ccccc1F,-1.17%,–
O=C(O)c1ccc(NN=CC2=C(N3CCOCC3)/C(=C/c3ccccc3)CC2)cc1,40.3%,–
Cc1noc(C)c1C(=O)N1CCOCC1,-3.5%,–
COc1ccc(S(=O)(=O)N(CC(=O)N/N=C/c2ccccc2C(=O)O)c2ccccc2OC)cc1,19.8%,–
CCN(CC)C(=O)[C@H]1C[C@H](CC(=O)NCC23CC4CC(CC(C4)C2)C3)C(=O)N2CCc3c([nH]c4cc(CCC(=O)N(C)C)ccc34)[C@]12C,-5.73% [at 8.37 µM],–
Cc1sc2nc(CSCC(=O)NC3CCCCC3)[nH]c(=O)c2c1C,6.44%,–
Cc1cccc(NC(=O)c2cccc(S(=O)(=O)N3CCCC3)c2)n1,7.31%,–
Cc1ccsc1C(=O)NC1CCCCC1C (centres undefined),4.79%,–
Nn1c(SCC(=O)Nc2nccs2)nnc1-c1ccco1,-1.79%,–
CCN(CC)S(=O)(=O)c1cc(C(=O)Nc2cc(S(=O)(=O)N3CCOCC3)ccc2N2CCCC2)ccc1F,-4.92%,–
COc1ccc(CCNC(=O)c2ccccc2-c2ccccc2C(=O)O)cc1OC,-12.3%,–
CCCCc1ccc(NC(=O)CN2C(=O)NC(Cc3ccccc3)C2=O)cc1 (centres undefined),-11.5%,–
Cc1ccc(NS(=O)(=O)c2ccc(C(=O)NCCCN3CCOCC3)cc2)cc1,7.11%,–
CCOc1ccc(C(=O)CCC(=O)Nc2ccncc2)cc1,0.752%,–
CC(=O)Nc1ccc(NC(=O)CS(=O)(=O)c2cn(CC(=O)N3CCCCC3)c3ccccc23)cc1,5.01%,–
c1ccc(CCc2ccccn2)cc1,21.4%,–
CCOc1cc(/C=C(\C#N)c2nc(-c3cccs3)c(NC(C)=O)s2)ccc1O,–,0.891 µM (active)
CSc1ncccc1C(=O)Nc1cccc(S(=O)(=O)N2CCOCC2)c1,1.96%,–
N#Cc1c(-c2ccccc2)c(-c2ccccc2)n[nH]c1=O,10.3%,–
CCN(CC)S(=O)(=O)c1ccc(N2CCOCC2)c(NC(=O)c2ccc(=O)n(C)n2)c1,2.92%,–
CCNC(=O)N(CC)C[C@H]1N[C@@](CC)(C(=O)OC)[C@H]2C(=O)N(Cc3ccccc3)C(=O)[C@@H]12,23% [at 8.37 µM],–
Cc1ccc(S(=O)(=O)Nc2nc(CN3CCOCC3)nc3sc(C)c(C)c23)cc1,14.3%,–
CC(CC(=O)Nc1cc(C(F)(F)F)ccc1Cl)c1ccccc1 (centres undefined),-7.71%,–
